ELG1 genotox – qHTS screen for small molecules that induce genotoxicity in human embryonic kidney (HEK293T) cells expressing luciferase-tagged ELG1; HEK293T ELG1-luciferase reporter, luminescence, 16 h; Potency, µM (doses to about 46 µM), most hits filed as activators; 1.3% of 330,000 active; AID 504466, 2011; further: nearly all actives have a fitted effect of over 60% in size
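Quantitative HTS format in 1536-well plates. HEK293T ELG1-luciferase reporter cells receive test compound and are incubated 16 hr at 37 °C, 5% CO2; ONE-Glo added, 30 min room temperature, then luminescence read.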
KinaseGlo FLuc – Counterscreen for Luciferase (Kinase-Glo TM) Inhibition; Luciferin 4-monooxygenase (Photuris pensylvanica), Q27757; Kinase-Glo luciferase, ATP luminescence, 8 min; Potency, µM (highest dose often 38.3 µM), hits mostly inhibitors; 0.28% of 200,000 active; AID 1379, 2008; further: nearly all actives have a fitted effect of over 60% in size
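Luminescence was the read-out, taken after 8-minute incubation at ambient temperature. Luciferase turned over luciferin with 10 uM ATP in imidazole pH 7.2 buffer containing KCl, MgCl2, Tween 20 and BSA.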
Rab9 prom act – qHTS Assay for Rab9 Promoter Activators. 2.8% of 320,000 active. Potency, µM (series often up to 9.22 µM), most hits filed as activators. Huh7 Rab9 promoter-luciferase reporter, luminescence, 24 h; further: nearly all actives have a fitted effect of over 60% in size
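Luminescence read-out: Huh7 cells stably expressing Rab9-luciferase, treated 24 h with compound at 37 °C, then lysed with luciferase reagent for 10 min at ambient before reading.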
NPC1 prom act – qHTS Assay for NPC1 Promoter Activators | Huh7 NPC1 promoter luciferase reporter, 24 h | 2.4% of 320,000 active | Potency, µM (doses to about 9.22 µM), actives largely listed as activators | AID 485313, 2010; further: nearly all actives have a fitted effect of over 60% in size
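Stably transfected Huh7 (NPC1 promoter→luciferase), 1500 cells/well in Opti-MEM + 10% FBS, 2 h settle, then compound 24 h at 37 °C. Luminescence after 10 min with Amplite reagent.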
FLuc counter – qHTS profiling assay for firefly luciferase inhibitor/activator using purifed enzyme and Km concentrations of substrates (counterscreen for miR-21 project); 6.9% of 360,000 active; Luciferin 4-monooxygenase (Photinus pyralis), P08659; Potency, µM (titrated, usually from 57.5 µM), actives largely listed as inhibitors; purified FLuc, Km substrates, luminescence inhibition; further: nearly all actives have a fitted effect of over 55% in size
Target sequence (P08659 whole entry, looked up): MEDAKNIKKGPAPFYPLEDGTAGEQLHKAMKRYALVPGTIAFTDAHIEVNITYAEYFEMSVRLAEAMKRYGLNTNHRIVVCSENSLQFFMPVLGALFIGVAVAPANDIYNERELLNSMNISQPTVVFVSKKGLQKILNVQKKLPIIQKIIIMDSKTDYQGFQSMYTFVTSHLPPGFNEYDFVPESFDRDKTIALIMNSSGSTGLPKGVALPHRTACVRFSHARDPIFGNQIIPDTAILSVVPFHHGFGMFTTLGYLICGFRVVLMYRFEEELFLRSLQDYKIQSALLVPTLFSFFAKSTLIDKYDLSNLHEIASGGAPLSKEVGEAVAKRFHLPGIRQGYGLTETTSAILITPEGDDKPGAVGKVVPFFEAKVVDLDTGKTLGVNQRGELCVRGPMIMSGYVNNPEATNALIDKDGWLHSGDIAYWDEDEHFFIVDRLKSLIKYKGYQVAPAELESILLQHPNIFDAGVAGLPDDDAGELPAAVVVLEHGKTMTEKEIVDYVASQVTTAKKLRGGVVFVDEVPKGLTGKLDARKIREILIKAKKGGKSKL
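Purified P. pyralis luciferase, 10 nM final, with Km-level 10 uM D-luciferin and 10 uM ATP in 50 mM Tris acetate pH 7.5, 10 mM Mg acetate, 0.01% Tween-20, 0.05% BSA; 6-point qHTS titration about 60 µM downward; luminescence read.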
SMN2 splice enh – qHTS Assay for Enhancers of SMN2 Splice Variant Expression; Potency, µM (highest dose often 46.1 µM), usual class: activators; 2.8% of 210,000 active; HEK293 SMN2-luciferase splicing reporter, luminescence, 30-36 h; AID 1458, 2008; further: nearly all actives have a fitted effect of over 55% in size
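HEK293 cells carry an SMN2 […]–luciferase reporter in which exon 7 inclusion puts luciferase in frame. Cells were plated 10-12 h before compound addition, then incubated 30-36 h at 37C. ONE-Glo luminescence was read; sodium butyrate at 4.5 mM final served as control.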
Of the large screens only hits and unclear results are named; the others gave an inactive call. A selection: hits, their analogues and other compounds. The true share with any hit is near 7.3%. The call rests on the fitted dose curve; in most records, active means well fitted curve in the direction sought with a large enough effect; inconclusive means small, poorly fitted or top-dose-only effect, or another doubt; inactive means no such curve, though single readings can be large; an effect the other way counts as inactive or inconclusive.

Nc1c(C(=O)c2ccccc2)oc2ccc([N+](=O)[O-])cc12	Rab9 prom act 3.55µM, NPC1 prom act 3.55µM, FLuc counter inconclusive (no result: KinaseGlo FLuc, SMN2 splice enh)
Cc1cccc(Cn2c(SCc3ccc(C(=O)NCCc4ccccc4)cc3)nc3cccnc32)c1	none (no result: ELG1 genotox, KinaseGlo FLuc, Rab9 prom act, NPC1 prom act, SMN2 splice enh)
Cc1nc2sc3c(c2c(=O)o1)CCCC3	none
Cc1noc(NS(=O)(=O)c2ccc(N/C=C\C(=O)c3ccc(F)cc3)cc2)c1C	FLuc counter inconclusive
CSCC[C@@H](C(=O)Nc1ccc2c(c1)OCCO2)N1Cc2ccccc2C1=O	ELG1 genotox inconclusive, FLuc counter 19µM
COc1ccc(C(=O)Nc2ccc(C(=O)N3CCOCC3)cc2)cc1OC	ELG1 genotox inconclusive, FLuc counter inconclusive (no result: KinaseGlo FLuc, SMN2 splice enh)
C(=N\N1CCN(C2c3ccccc3-c3ccccc32)CC1)/c1cccnc1	none
COCc1cc(C)nc2sc(C(=O)Nc3nccs3)c(N)c12	Rab9 prom act inconclusive, NPC1 prom act inconclusive, FLuc counter 17µM
CC(C)n1c(SC2C(=O)CC(C)(C)CC2=O)nc2c1c(=O)n(C)c(=O)n2C	SMN2 splice enh 11.2µM
Cc1cc(-c2csc(N)n2)c(C)n1Cc1ccco1	FLuc counter inconclusive, SMN2 splice enh inconclusive
CCCCc1cc(=O)oc2c(CN(C)C)c(O)c(Cl)cc12	none
CN(C)c1ccc(/C=N\NC(=S)SCN2C(=O)C3CCC(C)(C2=O)C3(C)C)cc1 (stereo unspecified)	FLuc counter 8.5µM
Cc1ccc(CSc2cn(CC(=O)N3CCCC3)c3ccccc23)cc1	FLuc counter 15µM (no result: ELG1 genotox, KinaseGlo FLuc, Rab9 prom act, NPC1 prom act, SMN2 splice enh)
Cn1c(/C=N/NC(=O)c2ccccc2)nc2ccccc21	none
Fc1cccc2sc(N3CCCCC3)nc12	ELG1 genotox 13µM, Rab9 prom act inconclusive, NPC1 prom act inconclusive, FLuc counter 19µM, SMN2 splice enh inconclusive
Cc1cc(Cl)c2oc(C(=O)NCCC3CCCCO3)c(C)c2c1 (stereo unspecified)	ELG1 genotox inconclusive, Rab9 prom act inconclusive, NPC1 prom act inconclusive, FLuc counter 21.3µM (no result: KinaseGlo FLuc, SMN2 splice enh)
Cc1ccc2nc(-c3cccc(NC(=O)c4ccc5c(c4)OCCO5)c3)oc2c1	FLuc counter 9.53µM
Cc1nn2c(=O)c3c4c(sc3nc2n1-c1ccccc1)COC(C)(C)C4	none (no result: KinaseGlo FLuc, SMN2 splice enh)
CC1=NN(C(N)=S)C(=O)C1N=Nc1c(C)cc(C)cc1C (stereo unspecified)	ELG1 genotox inconclusive, FLuc counter inconclusive
Cc1ccccc1C(=O)Nc1ccc(C(=O)OCc2cc(=O)n3c4c(sc3n2)CCCC4)cc1	none (no result: ELG1 genotox, KinaseGlo FLuc, Rab9 prom act, NPC1 prom act, SMN2 splice enh)
CC1(C)Cc2c(sc3nc(-c4ccccc4)oc(=O)c23)CO1	FLuc counter 1.2µM, SMN2 splice enh inconclusive
Cn1c(C(=O)Nc2ccccc2)cc2sccc21	ELG1 genotox inconclusive, Rab9 prom act inconclusive, NPC1 prom act inconclusive, FLuc counter 13.5µM, SMN2 splice enh inconclusive
COc1ccccc1-n1c(C)nc2cc(C(=O)O)ccc21	none
COc1ccc(C(=O)CCc2ccccc2)cc1	ELG1 genotox inconclusive, Rab9 prom act inconclusive, NPC1 prom act inconclusive, FLuc counter 17µM (no result: KinaseGlo FLuc, SMN2 splice enh)
CCOc1ccc(-c2nc(-c3cccs3)c(CC(=O)O)s2)cc1OC	ELG1 genotox inconclusive, Rab9 prom act inconclusive, FLuc counter 3µM
COC(=O)c1ccc(CNC(=O)c2ccc(OCC(=O)N3CCOCC3)c(OC)c2)cc1	none (no result: KinaseGlo FLuc, SMN2 splice enh)
CCOC(=O)Cc1csc(/N=C/c2c(O)n(-c3ccc(C)cc3C)c(=O)c3ccccc23)n1	FLuc counter inconclusive
Cc1ccccc1C(=O)Nc1cccc(-c2cn3ccccc3n2)c1	FLuc counter 6.7µM
Cc1ccc(-c2cc(C(=O)NCc3ccco3)c3ccccc3n2)s1	FLuc counter 12µM

Source: PubChem BioAssay
